Experiments:
Type in all cases: functional
[1] = biological target: Solute carrier family 2, facilitated glucose transporter member 1 (Homo sapiens) (UniProt P11166); assay: ST_JUDE_LEISH: Cytotoxicity at 2uM final concentration against transgenic Leishmania Mexicana promastigotes LmGLUT1 that are glucose transport deficient and complemented with the human glucose transporter GLUT1. Activity is measured by DNA content using SYBR green in vitro
[2] = biological target: Hexose transporter 1 (Plasmodium falciparum) (UniProt O97467); assay: ST_JUDE_LEISH: Cytotoxicity at 2uM final concentration against transgenic Leishmania Mexicana promastigotes LmPfHT that are glucose transport deficient and complemented with the Plasmodium falciparum hexose transporter. Activity is measured by DNA content using SYBR green in vitro
[3] = biological target: Glucose transporter (Leishmania mexicana) (UniProt O61059); assay: ST_JUDE_LEISH: Cytotoxicity at 2uM final concentration against transgenic Leishmania Mexicana promastigotes LmGT2 that are glucose transport deficient and complemented with the L. Mexicana glucose transporter 2. Activity is measured by DNA content using SYBR green in vitro

Solute carrier family 2, facilitated glucose transporter member 1 (Homo sapiens), sequence (P11166 whole entry): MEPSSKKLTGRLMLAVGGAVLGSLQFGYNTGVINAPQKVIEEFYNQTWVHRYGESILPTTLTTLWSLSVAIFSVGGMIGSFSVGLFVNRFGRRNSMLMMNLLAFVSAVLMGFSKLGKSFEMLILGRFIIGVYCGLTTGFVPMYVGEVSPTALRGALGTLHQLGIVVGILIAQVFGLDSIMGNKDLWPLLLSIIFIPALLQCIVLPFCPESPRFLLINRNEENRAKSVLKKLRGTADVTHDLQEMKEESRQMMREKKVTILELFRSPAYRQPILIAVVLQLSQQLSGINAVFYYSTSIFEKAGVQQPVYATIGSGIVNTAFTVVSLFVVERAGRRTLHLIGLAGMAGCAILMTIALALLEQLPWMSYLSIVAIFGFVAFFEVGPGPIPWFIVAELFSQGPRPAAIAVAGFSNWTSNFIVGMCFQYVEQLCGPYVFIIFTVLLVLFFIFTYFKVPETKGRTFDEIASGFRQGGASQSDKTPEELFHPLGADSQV

**Q.** How did the inhibition [1] turn out when `S=C(Nc1cccc(Cl)c1)NC1CCN(c2ccnc3cc(Cl)ccc23)C1` (centres undefined) was run?
**A.** 13.2%

**Q.** And the inhibition [2]?
**A.** 9.65%

**Q.** What about the inhibition [3] of the same compound?
**A.** 9.07%

**Q.** `O=C(N[C@H]1CCCC[C@H]1C(=O)O)c1ccccc1` was tested. Which inhibition [1] did it give?
**A.** 0.5%

**Q.** And the inhibition [2]?
**A.** 1.61%

**Q.** And the inhibition [3]?
**A.** 0.81%

**Q.** Which inhibition [1] does the source give for `Cc1[nH]c(C)c(-c2ccc(/C=C/c3ccccn3)cc2)c(=O)c1Cl` here?
**A.** 4.28%

**Q.** What about the inhibition [2] of the same compound?
**A.** 4.49%

**Q.** What about the inhibition [3] of the same compound?
**A.** 5.12%

**Q.** How did the inhibition [1] turn out when `CCn1cnc2c(Nc3cccc([N+](=O)[O-])c3)nc(N3CCC(N4CCCCC4)CC3)nc21` was run?
**A.** 0.93%

**Q.** And the inhibition [2]?
**A.** 3.03%

**Q.** What about the inhibition [3] of the same compound?
**A.** -0.24%

**Q.** Which results are given for `Cc1cc(NC(=O)c2coc3cc(F)c(N4CC(C)N(C)C(C)C4)cc23)ccc1-n1ccnc1` (centres undefined)?
**A.** inhibition [1]: 2.32%; inhibition [2]: 1.16%; inhibition [3]: -1.58%

**Q.** Which inhibition [1] does the source give for `COc1cccc2c(NN=Cc3ccccc3Cl)cc(C)nc12` here?
**A.** 48%

**Q.** And the inhibition [2]?
**A.** 63.1%

**Q.** What about the inhibition [3] of the same compound?
**A.** 21.7%

**Q.** `O=C(Nc1ccc(-n2ccc(C(F)(F)F)n2)cc1)c1cccs1` was tested. Which inhibition [1] did it give?
**A.** 0.18%

**Q.** What about the inhibition [2] of the same compound?
**A.** 0.85%

**Q.** And the inhibition [3]?
**A.** 0.42%

**Q.** Which inhibition [1] does the source give for `CC1CN(CCCn2c3ccccc3c3ccc(C(=O)CCCN(C)C)cc32)CC(C)N1` (centres undefined) here?
**A.** 1.15%

**Q.** What about the inhibition [2] of the same compound?
**A.** 1.4%

**Q.** And the inhibition [3]?
**A.** 1.24%

**Q.** `COc1ccc(OC)c(NC(=O)C2c3ccccc3C(=O)N(CC(C)C)C2c2cccs2)c1` (centres undefined) was tested. Which inhibition [1] did it give?
**A.** -1.99%

**Q.** What about the inhibition [2] of the same compound?
**A.** -2.35%

**Q.** What about the inhibition [3] of the same compound?
**A.** -0.44%

**Q.** With `CO[C@H](C)[C@H](NC(=O)[C@H](CC(C)C)[C@H](CCC(F)(F)F)N(O)C=O)C(=O)Nc1nccs1` as the compound, how does the inhibition [1] read?
**A.** 4.95%

**Q.** And the inhibition [2]?
**A.** 4.95%

**Q.** And the inhibition [3]?
**A.** 3.68%

**Q.** For `CC1CC(NCCCNc2cc(=O)c3ccccc3[nH]2)c2c(Cl)c(Cl)cc(Cl)c21` (centres undefined), which inhibition [1] is on record?
**A.** 5.21%

**Q.** And the inhibition [2]?
**A.** 3.08%

**Q.** What about the inhibition [3] of the same compound?
**A.** 1.22%

**Q.** For `Nc1cccc(CNCc2cccc(-c3csc(-c4nc5ccccc5[nH]4)c3)c2)c1`, which inhibition [1] is on record?
**A.** 2.32%

**Q.** And the inhibition [2]?
**A.** 2.29%

**Q.** And the inhibition [3]?
**A.** 1.68%

**Q.** What does the source list for `CC(C)CCN(Cc1cncn1Cc1cccc(C(F)(F)F)c1)C(=O)c1cncc(-c2ccccc2)c1`?
**A.** inhibition [1]: 3.6%; inhibition [2]: 4.72%; inhibition [3]: 1.28%
